Laboratory results from the supplement of paper PMC10338343.
± gives the standard deviation.

Test system: MILI (PIWIL2) piRISC loaded with L1MC piRNA (26 nt)
Test: pre-steady-state target cleavage rate (min^-1); guide: L1MC piRNA 5'p-UAACUAAAUACUAUGCAAGCUGUAGG; MIWI and MILI are mouse PIWI proteins and EfPiwi is from a freshwater sponge; tags in brackets are library labels; higher = faster piRNA-guided slicing of the target
How it was run: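 Sequencing of uncleaved targets, normalised to depth and to weakly complementary targets, was the readout of this Cleave-'n-Seq assay. A transcribed, DNA-blocked target RNA library (0.1 nM) was mixed with 1 nM active affinity-purified piRISC carrying one synthetic guide, with or without 500 nM GTSF1 partner protein, in HEPES–potassium acetate buffer at 33 °C for 0–8 or 0–960 min. Three trials were pooled, k3 was capped at 0.0001 min^-1, and a burst-and-steady-state fit gave the pre-steady-state cleavage rate.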

[1] = auxiliary factor: 500 nM mouse GTSF1
[2] = auxiliary factor: none (no GTSF1)

## UCCUGGAACAGCUUCGAUAGUAUUUAGUAA
[1]
  pre-steady-state target cleavage rate: 0.167 ± 0.019
[2]
  pre-steady-state target cleavage rate: 0.00446 ± 0.0025

## UCCUGGAUGUCGUUGCAUAUUAUUUAGUUA
[1]
  pre-steady-state target cleavage rate: 0.0246 ± 0.0061
[2]
  pre-steady-state target cleavage rate: 0.00364 ± 0.0023

## UCCUGGAUGACGCUUGCAUAGUAUUUAGUUA
[1]
  pre-steady-state target cleavage rate: 0.211 ± 0.022
[2]
  pre-steady-state target cleavage rate: 0.00493 ± 0.0037

## UCCUGGAUGUCGUUGCAUAGUCAUUUAGUUA
[1]
  pre-steady-state target cleavage rate: 0.00441 ± 0.0039
[2]
  pre-steady-state target cleavage rate: 0.00434 ± 0.0028

## UCCUGGAUGUCGAGGCAUAGUAUUUAGUUA
[1]
  pre-steady-state target cleavage rate: 0.0728 ± 0.016
[2]
  pre-steady-state target cleavage rate: 0.00723 ± 0.0026

## UCCUGGUACACGUUGCAUAGUAUUUAGUUA
[1]
  pre-steady-state target cleavage rate: 0.19 ± 0.045
[2]
  pre-steady-state target cleavage rate: 0.0113 ± 0.0051

## UCCUGGAUGUCGAUGCAUAGUAUUUAGUUU [g2:g17:cont:t1U]
[1]
  pre-steady-state target cleavage rate: 0.09 ± 0.011
[2]
  pre-steady-state target cleavage rate: 0.00618 ± 0.0021

## UCCUGGAUGAGCUUGCAAUGUAUUUAGUAA
[1]
  pre-steady-state target cleavage rate: 0.0194 ± 0.0045
[2]
  pre-steady-state target cleavage rate: 0.00717 ± 0.0024

## UCCUGGAUGUCCUUGCAAAGUAUUUAGUAA
[1]
  pre-steady-state target cleavage rate: 0.0311 ± 0.0099
[2]
  pre-steady-state target cleavage rate: 0.00418 ± 0.0019

## UCCUGGAUGUCCAAGCAUAGUAUUUAGUAA
[1]
  pre-steady-state target cleavage rate: 0.0187 ± 0.0069
[2]
  pre-steady-state target cleavage rate: 0.00309 ± 0.0027

## UCCUCCUACAGGUAGCAUAGUAUUUAGUUA
[1]
  pre-steady-state target cleavage rate: 0.273 ± 0.013
[2]
  pre-steady-state target cleavage rate: 0.00904 ± 0.0021

## UCCUGGAUGUCGUUGCAUAGUAUAUAGUUA
[1]
  pre-steady-state target cleavage rate: 0.155 ± 0.028
[2]
  pre-steady-state target cleavage rate: 0.00761 ± 0.0026

## UCCUGGUACAGCUACGAUAGUAUUUAGUUA
[1]
  pre-steady-state target cleavage rate: 0.15 ± 0.016
[2]
  pre-steady-state target cleavage rate: 0.00343 ± 0.0026

## UCCUGGAAGCAGCUUGCAUAGUAUUUAGUUA
[1]
  pre-steady-state target cleavage rate: 0.259 ± 0.016
[2]
  pre-steady-state target cleavage rate: 0.0136 ± 0.0032

## UCCUGGAUGUCCUUGCAUAGUAUUCAGUUA
[1]
  pre-steady-state target cleavage rate: 0.0755 ± 0.018
[2]
  pre-steady-state target cleavage rate: 0.00338 ± 0.0028

## UCCUGGAUGUCGAUGCAUAGUAUUUAGUAUA
[1]
  pre-steady-state target cleavage rate: 0.0977 ± 0.016
[2]
  pre-steady-state target cleavage rate: 0.00504 ± 0.0027

## UCCUGGUACAGCUUGCAUAGUUAAUAGUUA
[1]
  pre-steady-state target cleavage rate: 0.0312 ± 0.01
[2]
  pre-steady-state target cleavage rate: 0.00424 ± 0.0026

## UCCUGGAUGAGCUUGCAUAGUAUUUAUGUUA
[1]
  pre-steady-state target cleavage rate: 0.102 ± 0.021
[2]
  pre-steady-state target cleavage rate: 0.00381 ± 0.0034

## UCCUGGUACAGCUUGGAAAGUAUUUAGUUA
[1]
  pre-steady-state target cleavage rate: 0.111 ± 0.014
[2]
  pre-steady-state target cleavage rate: 0.00903 ± 0.0035

## UCCUGGAUCAGCUUGGUUAGUAUUUAGUAA
[1]
  pre-steady-state target cleavage rate: 0.256 ± 0.031
[2]
  pre-steady-state target cleavage rate: 0.00444 ± 0.0025

## UCCUGGAUGUCGAUGCAUAGUAGUUAGUUA
[1]
  pre-steady-state target cleavage rate: 0.0193 ± 0.005
[2]
  pre-steady-state target cleavage rate: 0.00415 ± 0.0021

## UCCUGGAUCAGCUUGGAUAGUAUUAAGUUA
[1]
  pre-steady-state target cleavage rate: 0.162 ± 0.027
[2]
  pre-steady-state target cleavage rate: 0.00386 ± 0.0022

## UCCUGGAUGUGCUUGCUUAGUUUUUAGUUA
[1]
  pre-steady-state target cleavage rate: 0.011 ± 0.0063
[2]
  pre-steady-state target cleavage rate: 0.00656 ± 0.0028

## UCCUGGUACAGGUUGCAUAGUAUUUACAAA
[1]
  pre-steady-state target cleavage rate: 0.0239 ± 0.011
[2]
  pre-steady-state target cleavage rate: 0.00315 ± 0.003

## UCCUGGAUCAGCAUGCAUAGUAUUUACUUA
[1]
  pre-steady-state target cleavage rate: 0.126 ± 0.016
[2]
  pre-steady-state target cleavage rate: 0.00358 ± 0.0024

## UCCUGCUACAAGCUUGCAUAGUAUUUAGUUA
[1]
  pre-steady-state target cleavage rate: 0.157 ± 0.015
[2]
  pre-steady-state target cleavage rate: 0.00805 ± 0.002

## UCCUGGAUGUCCUUCAUAGUAUUUAGUUA
[1]
  pre-steady-state target cleavage rate: 0.0147 ± 0.004
[2]
  pre-steady-state target cleavage rate: 0.00296 ± 0.0021

## UCCUGGAUCAGCUUCCUUAGUAUUUAGUUA
[1]
  pre-steady-state target cleavage rate: 0.122 ± 0.018
[2]
  pre-steady-state target cleavage rate: 0.00478 ± 0.0016

## UCCUGGAUCAGCUUCGUUAGUAUUUAGUUA
[1]
  pre-steady-state target cleavage rate: 0.0434 ± 0.0096
[2]
  pre-steady-state target cleavage rate: 0.00279 ± 0.0024

## UCCUGGAACAGCUUGCAUUGUAUAUAGUUA
[1]
  pre-steady-state target cleavage rate: 0.149 ± 0.017
[2]
  pre-steady-state target cleavage rate: 0.00496 ± 0.0025

## UCCUCCUACAGCUUGCACAGUAUUUAGUUA
[1]
  pre-steady-state target cleavage rate: 0.19 ± 0.017
[2]
  pre-steady-state target cleavage rate: 0.00767 ± 0.0021

## UCCUGGUACAGCUUGCAUAGUCAUUUAGUUA
[1]
  pre-steady-state target cleavage rate: 0.0147 ± 0.0072
[2]
  pre-steady-state target cleavage rate: 0.00451 ± 0.0041
